Reference: PubChem BioAssay AID489028 (Sanford-Burnham Center for Chemical Genomics, 2010)
In all, about 10,000 compounds went through this assay and about 5,600 (56%) were called active. No stated cut-off is given here; in the data, active means inhibition above about 40%; inactive means the rest. So high a share suggests a set chosen from earlier hits. Not all results are given here.

biological target: Protein Mdm4 (Homo sapiens) + E3 ubiquitin-protein ligase Mdm2 (Homo sapiens) (UniProt O15151+Q00987); assay: Mdm2-MdmX complex disruptors, retested hits, confirmation, luminescence, single concentration (AID 489028); conditions: Mdm2-MdmX binding, luminescent assay; at 8 µM; hits give high values
Sequence (O15151 whole entry, looked up): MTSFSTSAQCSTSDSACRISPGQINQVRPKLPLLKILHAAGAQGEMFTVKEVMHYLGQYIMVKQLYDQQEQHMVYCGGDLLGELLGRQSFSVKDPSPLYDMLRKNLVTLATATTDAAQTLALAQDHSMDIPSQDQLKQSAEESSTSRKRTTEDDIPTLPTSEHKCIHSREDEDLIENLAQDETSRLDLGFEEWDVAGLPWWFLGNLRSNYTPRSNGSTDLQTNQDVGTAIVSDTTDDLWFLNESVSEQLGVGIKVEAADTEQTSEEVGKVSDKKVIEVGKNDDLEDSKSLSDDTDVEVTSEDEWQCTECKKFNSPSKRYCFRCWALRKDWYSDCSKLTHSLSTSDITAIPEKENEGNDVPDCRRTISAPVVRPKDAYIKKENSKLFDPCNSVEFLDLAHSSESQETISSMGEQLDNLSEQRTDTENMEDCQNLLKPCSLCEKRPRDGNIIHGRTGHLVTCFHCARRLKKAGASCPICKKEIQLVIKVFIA
Sequence (Q00987 whole entry, looked up): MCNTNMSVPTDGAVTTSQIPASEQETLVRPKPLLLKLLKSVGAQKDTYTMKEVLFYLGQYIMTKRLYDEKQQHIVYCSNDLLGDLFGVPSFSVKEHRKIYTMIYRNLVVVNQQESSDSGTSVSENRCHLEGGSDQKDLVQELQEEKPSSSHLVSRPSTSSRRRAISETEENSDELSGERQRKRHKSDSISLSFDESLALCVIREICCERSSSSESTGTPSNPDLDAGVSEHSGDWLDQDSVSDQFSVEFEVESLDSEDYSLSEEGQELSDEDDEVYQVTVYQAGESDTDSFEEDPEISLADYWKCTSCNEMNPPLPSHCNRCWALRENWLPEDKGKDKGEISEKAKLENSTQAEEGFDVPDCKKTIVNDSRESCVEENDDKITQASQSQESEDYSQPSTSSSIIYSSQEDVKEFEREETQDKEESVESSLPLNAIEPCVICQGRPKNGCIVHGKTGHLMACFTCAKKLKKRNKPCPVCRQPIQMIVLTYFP

SMILES | inhibition
CNC(=O)O/N=C(\N)Cc1csc2ccc(Cl)cc12 | 90.3% (active)
CCCCC(=O)N/N=C/c1c(O)n(CCC2=CCCCC2)c(=O)[nH]c1=O | 20.9% (inactive)
COC(=O)C1=C(c2ccc(F)cc2OCc2ccccc2)C[C@@H]2CC[C@H]1N2C(=O)NCc1ccc(Cl)cc1 | 31.1% (inactive)
CCOc1ccc(-c2cc(C)[n+](CCN(CC)CC)c(-c3ccc(OCC)cc3)c2)cc1 | 84.5% (active)
O=c1c2ccccc2nc(/C=C/c2ccc(F)cc2)n1-c1ccccc1O | 31% (inactive)
CNCC(O)c1cc(F)c(OCc2ccccc2)c(OCc2ccccc2)c1F (stereo not drawn) | 17.8% (inactive)
O=C1NC(=O)N(CCc2ccc(F)cc2)C(=O)/C1=C/C=C/c1ccccc1 | 57.2% (active)
CCCCCCCCCCCCn1ccc(=N)cc1 | 98.3% (active)
COC(=O)C1=C(c2ccc(F)cc2OCc2ccccc2)C[C@@H]2CC[C@H]1N2C(=O)NCc1ccc2[nH]ccc2c1 | 18.9% (inactive)
CCCCCn1c(=O)c(C(=O)NCc2ccccc2)c(O)c2ccccc21 | 5.2% (inactive)
O=C(c1cc2nc(-c3ccccc3)cc(-c3ccccc3)n2n1)N1CCC2(CC1)OCCO2 | 16.3% (inactive)
CC1(C)Cc2c(C#N)c(N3CCNCC3)nc(-c3ccco3)c2CS1 | 24.1% (inactive)
O=C1C2(Cl)C3(Cl)C4(Cl)C(Cl)(Cl)C5(Cl)C3(Cl)C1(Cl)C5(Cl)C24Cl (stereo not drawn) | 49.5% (active)
Cc1cc2ccccn2c1C(C[N+](=O)[O-])c1c(F)cccc1Cl (stereo not drawn) | 99.1% (active)
CNC(=O)O/N=C(\N)Cc1csc2ccccc12 | 52.6% (active)
CC(Cc1ccccc1)NCCC(c1ccccc1)c1ccccc1 (stereo not drawn) | 19.1% (inactive)
N#CC1=C(N)Oc2c(c(=O)oc3ccccc23)C1c1ccccc1OC(=O)c1cccs1 (stereo not drawn) | 15.1% (inactive)
O=Cc1cn(Cc2ccc(F)cc2Cl)c2ccccc12 | 28% (inactive)
